For experiment [1], the target named is Death-associated protein kinase 1 (Homo sapiens) (UniProt P53355). The note with it: at 10 µM.
Experiment [2] deals with Death-associated protein kinase 2 (Homo sapiens) (UniProt Q9UIK4). The note with it: at 1 µM.
The target is the same in experiment [3]. The note with it: at 10 µM.
Experiment [4] addresses T1, Serine/threonine-protein kinase DCLK2 (Homo sapiens) (UniProt Q8N568).
T1 sequence (whole entry): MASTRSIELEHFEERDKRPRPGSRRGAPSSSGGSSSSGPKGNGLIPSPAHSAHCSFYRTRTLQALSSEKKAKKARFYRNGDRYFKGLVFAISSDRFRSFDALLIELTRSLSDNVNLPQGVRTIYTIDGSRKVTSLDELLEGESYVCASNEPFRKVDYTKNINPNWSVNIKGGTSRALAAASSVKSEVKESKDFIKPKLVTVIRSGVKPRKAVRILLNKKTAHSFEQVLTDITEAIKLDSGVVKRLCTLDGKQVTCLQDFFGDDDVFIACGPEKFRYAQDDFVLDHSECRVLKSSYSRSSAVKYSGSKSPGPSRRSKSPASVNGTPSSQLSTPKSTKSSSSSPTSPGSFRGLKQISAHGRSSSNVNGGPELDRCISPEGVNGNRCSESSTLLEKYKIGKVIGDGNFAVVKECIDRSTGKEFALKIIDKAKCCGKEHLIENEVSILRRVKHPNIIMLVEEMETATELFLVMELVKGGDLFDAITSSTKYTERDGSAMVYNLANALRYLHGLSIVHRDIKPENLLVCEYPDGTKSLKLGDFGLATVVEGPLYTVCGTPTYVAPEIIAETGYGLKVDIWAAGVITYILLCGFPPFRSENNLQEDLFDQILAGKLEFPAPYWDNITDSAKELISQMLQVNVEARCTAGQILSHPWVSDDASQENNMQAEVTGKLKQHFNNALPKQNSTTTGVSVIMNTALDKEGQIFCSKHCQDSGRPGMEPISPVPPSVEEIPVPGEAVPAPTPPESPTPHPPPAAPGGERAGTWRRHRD
The note with it: at 1 µM.

In experiment [5] the target is T1, Serine/threonine-protein kinase DCLK2 (Homo sapiens). Particulars: at 10 µM.
The target of experiment [6] is T2, Discoidin domain-containing receptor 2 (Homo sapiens) (UniProt Q16832).
T2 sequence (whole entry): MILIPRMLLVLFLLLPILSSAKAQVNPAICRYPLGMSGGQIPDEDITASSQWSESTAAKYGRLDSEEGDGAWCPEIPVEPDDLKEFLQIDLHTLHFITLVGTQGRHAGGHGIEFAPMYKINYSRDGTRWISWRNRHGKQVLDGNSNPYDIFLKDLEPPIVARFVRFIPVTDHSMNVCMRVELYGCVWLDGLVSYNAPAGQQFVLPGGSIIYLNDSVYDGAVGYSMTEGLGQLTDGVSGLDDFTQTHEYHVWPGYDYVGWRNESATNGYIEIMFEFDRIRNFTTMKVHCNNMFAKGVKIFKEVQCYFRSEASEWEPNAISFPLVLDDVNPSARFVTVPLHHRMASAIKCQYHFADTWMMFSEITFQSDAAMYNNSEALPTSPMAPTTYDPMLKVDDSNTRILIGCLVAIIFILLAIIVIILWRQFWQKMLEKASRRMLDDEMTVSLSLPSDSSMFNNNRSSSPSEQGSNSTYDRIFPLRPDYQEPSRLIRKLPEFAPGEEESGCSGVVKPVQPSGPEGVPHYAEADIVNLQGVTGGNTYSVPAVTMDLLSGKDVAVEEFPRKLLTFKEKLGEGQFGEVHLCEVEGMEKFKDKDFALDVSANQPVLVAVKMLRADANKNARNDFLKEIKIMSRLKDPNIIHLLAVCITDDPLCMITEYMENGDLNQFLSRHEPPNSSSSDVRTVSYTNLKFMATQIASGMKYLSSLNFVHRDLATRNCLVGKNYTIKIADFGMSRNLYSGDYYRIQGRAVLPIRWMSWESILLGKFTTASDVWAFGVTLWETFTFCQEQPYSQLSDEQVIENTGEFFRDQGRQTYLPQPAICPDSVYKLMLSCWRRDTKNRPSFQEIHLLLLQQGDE
The note with it: at 1 µM.

Experiment [7] deals with T2, Discoidin domain-containing receptor 2 (Homo sapiens). Particulars: at 10 µM.
Experiment [8] deals with T3, Myotonin-protein kinase (Homo sapiens) (UniProt Q09013).
T3 sequence (whole entry): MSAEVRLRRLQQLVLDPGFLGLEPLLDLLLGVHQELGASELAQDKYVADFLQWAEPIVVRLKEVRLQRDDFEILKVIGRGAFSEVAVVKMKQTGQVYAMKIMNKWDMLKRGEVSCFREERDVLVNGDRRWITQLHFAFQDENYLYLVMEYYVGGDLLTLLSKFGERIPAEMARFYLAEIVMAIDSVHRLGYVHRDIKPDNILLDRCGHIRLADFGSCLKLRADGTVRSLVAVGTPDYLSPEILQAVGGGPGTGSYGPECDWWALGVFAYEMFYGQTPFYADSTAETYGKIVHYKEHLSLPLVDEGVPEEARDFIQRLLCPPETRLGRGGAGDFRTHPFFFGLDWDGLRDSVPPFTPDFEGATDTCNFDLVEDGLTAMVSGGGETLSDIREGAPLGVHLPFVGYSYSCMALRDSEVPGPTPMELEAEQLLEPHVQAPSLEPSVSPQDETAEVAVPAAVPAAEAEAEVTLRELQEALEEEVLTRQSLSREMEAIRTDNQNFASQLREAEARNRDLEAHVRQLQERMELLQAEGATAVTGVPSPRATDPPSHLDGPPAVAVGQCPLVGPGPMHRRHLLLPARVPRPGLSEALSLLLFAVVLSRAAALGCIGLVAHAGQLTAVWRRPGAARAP
The note with it: at 1 µM.

For experiment [9], the target named is T3, Myotonin-protein kinase (Homo sapiens). The note with it: at 10 µM.
The target in experiment [10] is T4, Serine/threonine-protein kinase 17A (Homo sapiens) (UniProt Q9UEE5).
T4 sequence (whole entry): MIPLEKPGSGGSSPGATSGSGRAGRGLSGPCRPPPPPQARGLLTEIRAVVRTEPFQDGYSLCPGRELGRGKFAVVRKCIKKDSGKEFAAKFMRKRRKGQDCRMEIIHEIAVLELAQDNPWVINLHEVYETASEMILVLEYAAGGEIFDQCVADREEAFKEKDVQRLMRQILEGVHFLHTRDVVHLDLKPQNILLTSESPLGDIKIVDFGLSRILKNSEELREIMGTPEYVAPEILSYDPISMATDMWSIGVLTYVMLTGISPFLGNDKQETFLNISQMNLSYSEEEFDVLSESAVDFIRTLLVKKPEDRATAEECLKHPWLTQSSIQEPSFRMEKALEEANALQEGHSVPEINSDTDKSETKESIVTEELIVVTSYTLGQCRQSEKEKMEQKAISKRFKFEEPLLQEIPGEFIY
Particulars: at 1 µM.

Experiment [11] addresses T4, Serine/threonine-protein kinase 17A (Homo sapiens). Particulars: at 10 µM.
Experiment [12] concerns the target T5, Dual specificity tyrosine-phosphorylation-regulated kinase 2 (Homo sapiens) (UniProt Q92630).
T5 sequence (whole entry): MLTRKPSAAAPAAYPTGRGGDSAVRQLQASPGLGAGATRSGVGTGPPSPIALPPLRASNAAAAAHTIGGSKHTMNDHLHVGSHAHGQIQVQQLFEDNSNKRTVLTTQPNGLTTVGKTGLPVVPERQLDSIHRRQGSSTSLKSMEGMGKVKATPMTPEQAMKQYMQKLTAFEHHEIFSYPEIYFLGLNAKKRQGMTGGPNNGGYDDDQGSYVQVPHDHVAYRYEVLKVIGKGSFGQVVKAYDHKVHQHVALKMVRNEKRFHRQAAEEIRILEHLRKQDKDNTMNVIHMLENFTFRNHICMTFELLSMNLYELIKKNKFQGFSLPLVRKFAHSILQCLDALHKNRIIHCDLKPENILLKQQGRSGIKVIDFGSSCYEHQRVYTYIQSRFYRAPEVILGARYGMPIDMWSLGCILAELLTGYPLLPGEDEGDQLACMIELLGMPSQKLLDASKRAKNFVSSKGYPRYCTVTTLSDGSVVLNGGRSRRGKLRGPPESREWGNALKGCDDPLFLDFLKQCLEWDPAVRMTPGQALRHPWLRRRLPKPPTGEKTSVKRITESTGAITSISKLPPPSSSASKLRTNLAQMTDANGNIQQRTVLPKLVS
Particulars: at 1 µM.

The target in experiment [13] is T5, Dual specificity tyrosine-phosphorylation-regulated kinase 2 (Homo sapiens). Particulars: at 10 µM.
The target in experiment [14] is T6, Ephrin type-A receptor 1 (Homo sapiens) (UniProt P21709).
T6 sequence (whole entry): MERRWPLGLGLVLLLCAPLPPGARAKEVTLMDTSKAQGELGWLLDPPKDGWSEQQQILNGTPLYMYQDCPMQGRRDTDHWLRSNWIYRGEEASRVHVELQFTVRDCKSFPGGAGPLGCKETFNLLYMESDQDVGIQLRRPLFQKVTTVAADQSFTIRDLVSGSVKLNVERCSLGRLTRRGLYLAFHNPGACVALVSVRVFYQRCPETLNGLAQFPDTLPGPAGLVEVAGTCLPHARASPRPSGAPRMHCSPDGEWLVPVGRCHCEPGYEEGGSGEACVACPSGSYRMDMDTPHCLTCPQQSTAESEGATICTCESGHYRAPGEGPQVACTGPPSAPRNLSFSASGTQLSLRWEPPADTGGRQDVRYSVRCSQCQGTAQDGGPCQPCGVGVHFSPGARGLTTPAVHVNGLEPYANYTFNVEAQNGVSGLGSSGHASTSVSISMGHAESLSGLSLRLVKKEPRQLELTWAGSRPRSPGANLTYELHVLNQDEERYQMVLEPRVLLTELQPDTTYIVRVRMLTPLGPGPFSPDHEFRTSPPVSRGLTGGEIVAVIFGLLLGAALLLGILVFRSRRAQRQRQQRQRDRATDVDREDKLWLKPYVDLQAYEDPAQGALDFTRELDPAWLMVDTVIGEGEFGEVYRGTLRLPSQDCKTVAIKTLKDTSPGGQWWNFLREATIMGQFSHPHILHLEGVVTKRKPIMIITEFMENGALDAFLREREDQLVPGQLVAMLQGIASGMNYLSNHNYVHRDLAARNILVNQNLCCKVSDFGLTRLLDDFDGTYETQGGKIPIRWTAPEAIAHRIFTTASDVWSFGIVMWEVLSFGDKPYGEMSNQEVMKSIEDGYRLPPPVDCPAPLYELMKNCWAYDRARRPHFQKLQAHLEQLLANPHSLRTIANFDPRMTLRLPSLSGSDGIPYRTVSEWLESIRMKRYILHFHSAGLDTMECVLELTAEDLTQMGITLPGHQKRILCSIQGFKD
The note with it: at 1 µM.

The target of experiment [15] is T6, Ephrin type-A receptor 1 (Homo sapiens). The note with it: at 10 µM.
For experiment [16], the target named is Ephrin type-A receptor 2 (Homo sapiens) (UniProt P29317). Particulars: at 1 µM.
Experiment [17] shares this target. The note with it: at 10 µM.
In experiment [18] the target is T7, Ephrin type-A receptor 3 (Homo sapiens) (UniProt P29320).
T7 sequence (whole entry): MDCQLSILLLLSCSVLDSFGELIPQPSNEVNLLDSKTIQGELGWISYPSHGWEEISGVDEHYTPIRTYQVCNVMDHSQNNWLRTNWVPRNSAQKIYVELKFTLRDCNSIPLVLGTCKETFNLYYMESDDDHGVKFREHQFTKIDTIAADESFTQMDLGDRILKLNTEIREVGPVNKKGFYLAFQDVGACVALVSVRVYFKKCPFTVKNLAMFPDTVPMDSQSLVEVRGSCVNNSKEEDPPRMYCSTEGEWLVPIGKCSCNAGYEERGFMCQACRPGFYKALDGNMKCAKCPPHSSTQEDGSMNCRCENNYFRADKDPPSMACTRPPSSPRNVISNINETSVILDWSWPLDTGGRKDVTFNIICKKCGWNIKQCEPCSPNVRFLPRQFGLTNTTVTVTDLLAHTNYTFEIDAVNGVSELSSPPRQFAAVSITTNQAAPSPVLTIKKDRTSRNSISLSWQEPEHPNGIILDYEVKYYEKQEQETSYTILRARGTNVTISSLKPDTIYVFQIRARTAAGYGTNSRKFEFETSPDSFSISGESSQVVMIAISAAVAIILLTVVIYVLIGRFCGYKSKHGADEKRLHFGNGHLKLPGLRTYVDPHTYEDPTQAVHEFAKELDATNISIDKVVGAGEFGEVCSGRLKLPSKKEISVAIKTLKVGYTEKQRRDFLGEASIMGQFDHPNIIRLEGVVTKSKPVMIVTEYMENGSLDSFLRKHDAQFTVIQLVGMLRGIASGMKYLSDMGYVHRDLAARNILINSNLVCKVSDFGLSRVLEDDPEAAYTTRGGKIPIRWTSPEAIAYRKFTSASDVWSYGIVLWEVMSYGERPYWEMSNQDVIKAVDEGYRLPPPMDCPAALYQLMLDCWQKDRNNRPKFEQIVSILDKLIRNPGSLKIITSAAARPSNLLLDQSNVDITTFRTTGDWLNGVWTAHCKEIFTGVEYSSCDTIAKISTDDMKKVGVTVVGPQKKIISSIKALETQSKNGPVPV
Particulars: at 1 µM.

The record followed here is ChEMBL document CHEMBL2218924, “A broad activity screen in support of a chemogenomic map for kinase signalling research and drug discovery” (Biochem J, 2013).

Sequence of Death-associated protein kinase 2 (Homo sapiens) (Q9UIK4 whole entry, looked up): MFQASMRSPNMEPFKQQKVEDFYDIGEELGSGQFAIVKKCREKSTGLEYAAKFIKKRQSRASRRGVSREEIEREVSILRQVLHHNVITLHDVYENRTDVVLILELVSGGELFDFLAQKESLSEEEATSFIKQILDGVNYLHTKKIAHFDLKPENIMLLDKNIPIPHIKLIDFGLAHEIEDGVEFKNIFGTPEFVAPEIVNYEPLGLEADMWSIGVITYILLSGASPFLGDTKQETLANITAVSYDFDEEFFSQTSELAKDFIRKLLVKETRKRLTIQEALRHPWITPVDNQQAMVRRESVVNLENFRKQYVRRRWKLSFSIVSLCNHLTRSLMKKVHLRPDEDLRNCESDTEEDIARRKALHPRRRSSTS
Sequence of Ephrin type-A receptor 2 (Homo sapiens) (P29317 whole entry): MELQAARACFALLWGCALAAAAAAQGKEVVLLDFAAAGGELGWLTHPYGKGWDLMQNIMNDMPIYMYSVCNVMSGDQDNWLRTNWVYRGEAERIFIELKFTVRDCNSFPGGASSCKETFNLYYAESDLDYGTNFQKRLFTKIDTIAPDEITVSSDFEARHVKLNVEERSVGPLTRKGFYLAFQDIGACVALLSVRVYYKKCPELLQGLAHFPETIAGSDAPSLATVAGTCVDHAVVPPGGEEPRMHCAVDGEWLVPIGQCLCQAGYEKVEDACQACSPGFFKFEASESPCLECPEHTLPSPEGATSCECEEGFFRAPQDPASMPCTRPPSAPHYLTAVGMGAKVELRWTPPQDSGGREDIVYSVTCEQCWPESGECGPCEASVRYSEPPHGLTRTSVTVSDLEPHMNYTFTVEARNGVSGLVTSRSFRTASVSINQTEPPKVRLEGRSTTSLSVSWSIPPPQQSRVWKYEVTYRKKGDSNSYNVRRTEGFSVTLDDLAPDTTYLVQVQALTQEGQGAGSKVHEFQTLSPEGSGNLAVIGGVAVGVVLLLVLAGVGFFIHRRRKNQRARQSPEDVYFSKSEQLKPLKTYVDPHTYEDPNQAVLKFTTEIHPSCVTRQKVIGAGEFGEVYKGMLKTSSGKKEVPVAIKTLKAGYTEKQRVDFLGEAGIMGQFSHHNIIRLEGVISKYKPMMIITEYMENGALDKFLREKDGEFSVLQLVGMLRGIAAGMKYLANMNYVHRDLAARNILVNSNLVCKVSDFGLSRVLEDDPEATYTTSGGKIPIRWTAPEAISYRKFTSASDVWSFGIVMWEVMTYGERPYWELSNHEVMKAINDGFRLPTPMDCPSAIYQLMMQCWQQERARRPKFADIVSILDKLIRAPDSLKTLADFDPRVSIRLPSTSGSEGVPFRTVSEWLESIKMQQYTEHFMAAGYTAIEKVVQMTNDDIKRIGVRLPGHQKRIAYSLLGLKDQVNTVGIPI
Sequence of Death-associated protein kinase 1 (Homo sapiens) (P53355 whole entry, looked up): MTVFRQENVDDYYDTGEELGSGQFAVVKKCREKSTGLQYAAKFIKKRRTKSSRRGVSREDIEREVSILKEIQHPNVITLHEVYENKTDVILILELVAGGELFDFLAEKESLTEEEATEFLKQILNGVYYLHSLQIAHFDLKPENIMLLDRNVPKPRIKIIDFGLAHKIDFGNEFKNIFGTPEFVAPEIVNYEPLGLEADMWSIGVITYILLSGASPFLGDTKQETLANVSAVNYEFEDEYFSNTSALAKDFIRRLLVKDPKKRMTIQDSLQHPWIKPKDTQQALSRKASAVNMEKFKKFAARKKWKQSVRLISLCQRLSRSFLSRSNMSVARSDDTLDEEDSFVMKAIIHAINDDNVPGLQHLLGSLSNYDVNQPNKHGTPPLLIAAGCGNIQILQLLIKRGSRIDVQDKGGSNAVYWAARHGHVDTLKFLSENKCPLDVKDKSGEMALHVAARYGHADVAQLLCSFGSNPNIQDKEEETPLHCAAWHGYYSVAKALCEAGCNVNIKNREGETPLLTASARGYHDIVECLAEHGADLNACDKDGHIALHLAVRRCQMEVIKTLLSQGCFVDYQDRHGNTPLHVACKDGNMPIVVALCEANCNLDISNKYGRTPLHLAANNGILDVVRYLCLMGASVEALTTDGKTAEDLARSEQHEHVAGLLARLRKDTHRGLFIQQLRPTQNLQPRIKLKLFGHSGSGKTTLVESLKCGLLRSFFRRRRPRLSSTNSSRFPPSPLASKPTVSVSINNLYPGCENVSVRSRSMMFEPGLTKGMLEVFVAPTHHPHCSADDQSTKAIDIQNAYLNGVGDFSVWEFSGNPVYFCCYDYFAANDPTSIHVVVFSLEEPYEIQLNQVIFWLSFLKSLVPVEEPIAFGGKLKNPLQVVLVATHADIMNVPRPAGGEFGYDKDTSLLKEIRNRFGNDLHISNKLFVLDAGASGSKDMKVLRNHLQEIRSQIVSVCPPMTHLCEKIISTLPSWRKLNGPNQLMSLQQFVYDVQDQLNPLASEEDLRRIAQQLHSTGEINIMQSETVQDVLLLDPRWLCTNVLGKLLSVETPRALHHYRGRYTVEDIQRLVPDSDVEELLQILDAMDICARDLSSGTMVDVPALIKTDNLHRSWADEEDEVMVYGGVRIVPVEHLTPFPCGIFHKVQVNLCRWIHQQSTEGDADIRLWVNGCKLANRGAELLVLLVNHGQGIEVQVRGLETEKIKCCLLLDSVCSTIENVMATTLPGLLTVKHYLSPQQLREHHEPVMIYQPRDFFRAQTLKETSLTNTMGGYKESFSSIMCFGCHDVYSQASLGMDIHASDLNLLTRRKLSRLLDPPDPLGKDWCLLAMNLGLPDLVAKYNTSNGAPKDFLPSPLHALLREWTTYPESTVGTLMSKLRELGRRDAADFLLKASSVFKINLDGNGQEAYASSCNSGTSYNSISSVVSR

For `Oc1ccc(Nc2nc(-c3ccc(Cl)cc3)cs2)cc1`, the residual activity in [1] was found to be 107%; in [2] it was 101%; in [3], 107%; in [4], 123%; in [5] it was 179%; in experiment [6] it was 97%. Moreover, the residual activity came out at 104% in experiment [7]; 100% in experiment [8]; 98% in experiment [9]; 119% in experiment [10]; 96% in experiment [11]; 104% in [12]. Also, the residual activity in experiment [13] amounted to 93%; in experiment [14] it was 95%; in [15], 63%; in [16], 88%; in [17], 113%; in experiment [18], 107%.

For the molecule `Cn1nc2c3c(cccc31)C(=O)c1ccccc1-2`, the residual activity in experiment [1] was 77%; in experiment [2], 93%; in experiment [3], 76%; in experiment [4], 75%; in [5], 89%; in experiment [6], 100%. Further, the residual activity in experiment [7] turned out to be 104%; in experiment [8] it was 127%; in experiment [9], 84%; in experiment [10], 50%; in experiment [11] it was 20%; in [12], 91%. For the same molecule, the residual activity worked out at 75% in experiment [13]; 88% in experiment [14]; 68% in experiment [15]; 92% in experiment [16]; 97% in [17]; 88% in experiment [18].

The term residual activity denotes the signal under treatment as a percentage of the control signal.
